Reference: PubChem BioAssay (NCATS)

test: qHTS drug screen for cell cycle checkpoint inhibitors in PARPi-resistant BRCA-mutant ovarian cancer cell lines. (AID 1963452); settings: PEO1/OlaR viability, CellTiter-Glo luminescence, 96 h; measured here: PEO4 Z-AUC; stronger effect = lower value
Outline: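 PEO1, PEO4 and PEO1/OlaR ovarian cancer cells, 600 per well, exposed 96 h at 37C to a dilution series. Viability read by CellTiter-Glo luminescence, normalized to DMSO and empty wells; activity summarized as Z-AUC.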

Compound	Z-AUC
NC1=N[C@@]2(c3cc(NC(=O)c4ccc(F)cn4)ccc3F)COC[C@H]2CS1	0.598
C[C@@H]1CC(=O)Nc2cccc(-c3ccc4c(c3)c(-c3cnn(C)c3)nn4C)c2N1	1.12
C=C1C[C@H]2C=Nc3cc(OCCCOc4cc5c(cc4OC)C(=O)N4CC(=C)C[C@H]4C=N5)c(OC)cc3C(=O)N2C1	0.852
O=c1ncccn1[C@@H]1O[C@H](CO)[C@@H](O)[C@H]1O	-1.39
CONC(=O)Nc1ccc(-c2sc3c(c2CN(C)C)c(=O)n(-c2ccc(OC)nn2)c(=O)n3Cc2c(F)cccc2F)cc1	0.818
CC(C)(O)CC[C@@H](O)[C@](C)(O)[C@H]1CC[C@@]2(O)C3=CC(=O)[C@@H]4C[C@@H](O)[C@@H](O)C[C@]4(C)[C@H]3CC[C@]12C	0.947
Cc1c(-c2c(-c3ccc(F)o3)sc3ncnc(O[C@@H](Cc4ccccc4OCc4ccnn4CC(F)(F)F)C(=O)O)c23)ccc(OCCN2CCN(C)CC2)c1Cl	1
